S1P3 antagonist: S1P3 (human) receptor antagonism | inhibition, % at 4.98 µM | CHO S1P3 NFAT-BLA reporter, FRET fluorescence, antagonist mode | Q99500 | 0.27% of 170,000 active;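 active = inhibition above the plate cutoff, the mean inhibition of test wells on that plate plus 3 SD, cut at about 28% in these data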;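 note: cells challenged with S1P at its EC80 of 0.8 µM; blue over green emission ratio from cleaved BLA substrate after 4 h stimulation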
S1P4 ag: activates the human S1P4 receptor | S1P4-expressing cell line, agonist reporter assay | activation, % at 4.98 µM | 0.35% of 220,000 active | AID 1509; in the data active = activation above about 11%
Cl transport mod: KCC2 (human) Cl- transport modulation. 2.2% of 190,000 active. Q9H2X9. KCC2 cells, thallium flux FluoZin-2 fluorescence. AID 1456. B-score of Tl+ flux slope (higher = more flux/activation; lower = inhibition) at 10 µM;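 active = thallium flux slope and its plate-corrected score both differing from the plate sample mean at a set confidence after two filtering rounds, in either direction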;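 note: slope of fluorescence scaled to starting intensity during 10 to 20 s after thallium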
Target sequence (Q9H2X9 whole entry, looked up): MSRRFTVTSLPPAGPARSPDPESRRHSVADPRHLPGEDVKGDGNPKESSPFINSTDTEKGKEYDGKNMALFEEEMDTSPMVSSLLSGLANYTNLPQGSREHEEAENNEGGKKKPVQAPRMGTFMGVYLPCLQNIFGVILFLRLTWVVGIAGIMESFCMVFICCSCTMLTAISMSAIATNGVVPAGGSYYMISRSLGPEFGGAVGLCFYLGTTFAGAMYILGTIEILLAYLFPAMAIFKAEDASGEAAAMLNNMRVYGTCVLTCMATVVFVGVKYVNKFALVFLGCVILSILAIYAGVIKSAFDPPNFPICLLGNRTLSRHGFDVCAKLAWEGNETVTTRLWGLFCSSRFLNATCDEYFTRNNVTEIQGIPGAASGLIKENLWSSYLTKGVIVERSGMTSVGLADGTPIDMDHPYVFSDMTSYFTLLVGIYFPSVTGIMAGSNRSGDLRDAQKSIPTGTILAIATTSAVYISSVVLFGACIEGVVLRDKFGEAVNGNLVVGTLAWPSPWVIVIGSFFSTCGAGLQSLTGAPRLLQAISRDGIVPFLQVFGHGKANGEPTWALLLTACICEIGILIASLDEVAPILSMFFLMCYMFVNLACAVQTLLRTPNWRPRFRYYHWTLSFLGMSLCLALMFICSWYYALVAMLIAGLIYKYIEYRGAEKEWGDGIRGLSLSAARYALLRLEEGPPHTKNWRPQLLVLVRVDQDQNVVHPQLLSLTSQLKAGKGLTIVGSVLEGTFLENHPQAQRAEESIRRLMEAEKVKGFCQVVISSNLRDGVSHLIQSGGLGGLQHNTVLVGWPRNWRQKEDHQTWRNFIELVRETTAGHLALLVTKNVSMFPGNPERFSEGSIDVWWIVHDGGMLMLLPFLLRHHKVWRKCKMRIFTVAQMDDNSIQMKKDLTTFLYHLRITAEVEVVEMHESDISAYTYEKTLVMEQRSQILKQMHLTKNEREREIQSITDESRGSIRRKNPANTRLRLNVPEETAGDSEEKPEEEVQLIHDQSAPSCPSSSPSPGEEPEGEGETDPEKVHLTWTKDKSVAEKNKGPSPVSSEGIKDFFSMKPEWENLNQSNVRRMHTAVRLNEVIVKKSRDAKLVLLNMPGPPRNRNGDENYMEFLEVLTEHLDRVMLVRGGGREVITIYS
RAM inhibit: blocks the yeast RAM network. S. cerevisiae dse1pr::URA3 reporter, 5-FOA growth OD615, 2 d; analog-sensitive cbk1-as2 kinase mutant strain. inhibition, % at 50 µM. 1.8% of 190,000 active. AID 868;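 active = inhibition above a set limit, 3 SD over mean compound inhibition, cut at about 8.4% in these data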;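 note: inhibition rescues growth on 5-FOA so higher OD means more RAM inhibition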
S1P4 antag: antagonists of human S1P4 receptor | O95977 | S1P4-expressing cells, antagonist mode, reporter read-out | AID 1510 | 0.26% of 220,000 active | inhibition, % at 4.98 µM; in the data active = inhibition above about 29%
ROMK primary: modulators of human ROMK potassium channel; P48048; Tet-inducible ROMK, thallium flux fluorescence; actives lie on both sides; B-score at 10 µM; 2% of 130,000 active; AID 1918;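 active = signal ratio slope over the read window, or its plate-corrected B-score, at least 3 SD from the plate mean, either direction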;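 note: B-score of the F/F0 ratio slope over 7 to 12 s after thallium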
KCC2 sec1: KCC2 (human) modulation, secondary assay; shares compounds with Cl transport mod; HEK293-KCC2, thallium flux, FluoZin2 fluorescence; hits give high values; normalised thallium flux (F/F0 slope) at 10 µM; 15% of 3,700 active; AID 1713;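 active = thallium flux slope above the same plate's solvent-only control mean plus 3 SD; inconclusive = the two replicate wells disagree; inactive = no significant difference from solvent-only control wells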
KCC2 bumet counter: thallium flux despite bumetanide block in KCC2 cells, secondary assay 3. HEK293-KCC2 + bumetanide/ouabain, thallium flux FluoZin2; hits give high values. shares compounds with Cl transport mod. normalized thallium flux at 10 µM. AID 1714. 49% of 3,700 active;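 active = thallium entry rate above the same plate's blocked-transporter control wells by more than 3 SD; inconclusive = the two repeat wells disagree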;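 note: raw slope of fluorescence over initial fluorescence between 10 and 20 s after thallium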
KCC2 sec2: confirmation of human KCC2 transport modulators | shares compounds with Cl transport mod | HEK293-KCC2, thallium flux FluoZin2 fluorescence; actives lie on both sides; F/F0 rise rate, 10–20 s post-thallium | normalized thallium flux at 10 µM | 23% of 3,700 active | AID 1715;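 active = thallium flux slope more than 3 SD above or below the plate's solvent-only control mean, mostly below; inconclusive = the two repeat wells disagreed; inactive = no significant shift from solvent-only controls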
HEK293 Tl flux: counter-screen for KCC2 modulators: effect in parental HEK293 cells; AID 1716; shares compounds with Cl transport mod; 46% of 3,700 active; thallium flux rate (normalised fluorescence) at 10 µM; thallium flux FluoZin2, ouabain; baseline-ratio fluorescence slope, 10–20 s after thallium;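 active = thallium flux rate significantly above the same plate's solvent-only control wells, beyond their mean plus 3 SD; inconclusive = the two replicate wells gave conflicting results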
KCC2 ouabain: modulates human KCC2 on retest with ouabain; raw Tl+ flux slope (below DMSO = inhibition, above = activation) at 10 µM; HEK293-KCC2, thallium flux FluoZin2 fluorescence; bidirectional: low = inhibitor, high = activator; 48% of 3,700 active; shares compounds with Cl transport mod;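 active = thallium flux slope beyond 3 SD from same-plate DMSO control mean in most replicates, usually higher, sometimes lower; inconclusive = repeat tests gave conflicting results; inactive = no significant difference from controls in most replicates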;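 note: slope of initial-normalized fluorescence between seconds 10 and 20 after thallium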
HEK counter2: acts in parental HEK cells, second KCC2 counter-screen; shares compounds with Cl transport mod; HEK293 parental, thallium flux FluoZin-2 fluorescence slope; thallium flux slope at 10 µM; 33% of 3,700 active; AID 1718;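 active = thallium flux slope above the same plate's solvent-control mean plus 3 SD in both duplicate wells; inconclusive = duplicate wells that disagreed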;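 note: run without ouabain in cells lacking the KCC2 cotransporter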
Of the large screens only hits and unclear results are named; the others gave an inactive call (follow-up assays come after a bar, where shown). Sampled rows, rich in hits. Any-hit rate of the full collection: about 5.1%.

CC1=CCC[C@@H]2[C@@](C)(CC/C(C)=C/C(=O)O)[C@H](C)CC[C@@]12C	Cl transport mod 3.5 | KCC2 sec1 inactive | KCC2 bumet counter 0.012 | KCC2 sec2 inactive | HEK293 Tl flux 0.015 | KCC2 ouabain inconclusive | HEK counter2 inactive
COC(=O)c1ccc(CN2CCCC(CCC(=O)NCc3ccc(C)o3)C2)cc1 (stereo unspecified)	none
COc1cc(-c2nnc3sc(Cc4ccc(Cl)cc4)nn23)cc(OC)c1OC	none (no result: S1P4 ag, Cl transport mod, RAM inhibit, S1P4 antag, ROMK primary)
Cc1scc(-c2n[nH]c(=S)n2C(C)c2ccccc2)c1C (stereo unspecified)	Cl transport mod 7.7 (no result: ROMK primary) | KCC2 sec1 inactive | KCC2 bumet counter 0.04 | KCC2 sec2 inactive | HEK293 Tl flux 0.011 | KCC2 ouabain inconclusive | HEK counter2 inconclusive
S=c1[nH]c(-c2ccccc2)cn1/N=C/c1ccccc1Br	Cl transport mod 45.6 | KCC2 sec1 inconclusive | KCC2 bumet counter 0.0659 | KCC2 sec2 0.0632 | HEK293 Tl flux 0.0671 | KCC2 ouabain 0.0795 | HEK counter2 0.0466
Cc1[nH]c(N=Nc2ccccc2)nc1N=Nc1ccccc1	Cl transport mod 76 (no result: RAM inhibit) | KCC2 sec1 0.04 | KCC2 bumet counter 0.14 | KCC2 sec2 0.059 | HEK293 Tl flux 0.096 | KCC2 ouabain 0.098 | HEK counter2 0.027
N#C/C(=C\c1cn(-c2ccccc2)nc1-c1cccnc1)c1nnc2n1CCCCC2	none (no result: S1P3 antagonist, Cl transport mod) | KCC2 sec1 inactive | KCC2 bumet counter inactive | KCC2 sec2 0.024 | HEK293 Tl flux inactive | KCC2 ouabain inconclusive | HEK counter2 inactive
S=c1nc(-c2ccc(Br)cc2)[nH]c2ccccc12	Cl transport mod 93 (no result: RAM inhibit, ROMK primary) | KCC2 sec1 0.047 | KCC2 bumet counter 0.13 | KCC2 sec2 0.078 | HEK293 Tl flux 0.12 | KCC2 ouabain 0.11 | HEK counter2 0.092
CC(NC(=O)Cc1cccs1)c1ccncc1 (stereo unspecified)	none (no result: ROMK primary)
CCCCCCCCCC(=O)NNC(=O)c1c(O)c2ccccc2n(CC)c1=O	Cl transport mod 5.23, RAM inhibit 10.2 | KCC2 sec1 inactive | KCC2 bumet counter 0.0156 | KCC2 sec2 inactive | HEK293 Tl flux 0.0162 | KCC2 ouabain 0.0244 | HEK counter2 0.0148
O=C(CN1CCSC1=NCc1ccccc1)c1ccc(Cl)cc1	none
CCc1ccccc1NC(=S)N(Cc1ccc(C(=O)O)cc1)Cc1ccc(OC)c(OC)c1	none
Cc1cc(C(=O)CSc2nnc(-c3cccs3)o2)c(C)n1-c1ccccc1	none (no result: ROMK primary)
Cc1ccccc1OCc1nnc(SCC(=O)Nc2ccc3nc(SCC(=O)Nc4ccccc4)sc3c2)n1C	none
O=C(Cc1cccs1)N1CCCC(c2nc3c(nnn3Cc3ccccc3Cl)c(=O)[nH]2)C1 (stereo unspecified)	Cl transport mod -3.7 | KCC2 sec1 inactive | KCC2 bumet counter inactive | KCC2 sec2 inactive | HEK293 Tl flux inactive | KCC2 ouabain 0.017 | HEK counter2 inactive
COCCCNC(=O)/C(C#N)=C/c1ccc(OCC(=O)O)c(OC)c1	none (no result: ROMK primary)
COc1cc(/C=C2/C(=O)NN(c3cccc(F)c3)C2=O)ccc1OC(=O)c1ccco1	none
Cc1[nH]c2ccccc2c1C(=O)COC(=O)CCS(=O)(=O)c1ccccc1Cl	Cl transport mod -3.1 (no result: ROMK primary) | KCC2 sec1 inactive | KCC2 bumet counter inconclusive | KCC2 sec2 inactive | HEK293 Tl flux inactive | KCC2 ouabain 0.017 | HEK counter2 inactive
O=C(O)Cc1ccc(NC(=S)Nc2cccc(Cl)c2Cl)cc1	Cl transport mod 9.56 | KCC2 sec1 inactive | KCC2 bumet counter 0.0105 | KCC2 sec2 inactive | HEK293 Tl flux 0.0137 | KCC2 ouabain inconclusive | HEK counter2 inactive
Cc1cccc(OCCc2nnc(N)s2)c1C	Cl transport mod -5.9 | KCC2 sec1 inactive | KCC2 bumet counter inactive | KCC2 sec2 0.026 | HEK293 Tl flux inactive | KCC2 ouabain inconclusive | HEK counter2 inactive
O=C(NCCc1ccc(Cl)cc1)C1CCN(S(=O)(=O)N2CCCC2)CC1	Cl transport mod -6.7 (no result: ROMK primary) | KCC2 sec1 inactive | KCC2 bumet counter inactive | KCC2 sec2 inactive | HEK293 Tl flux inactive | KCC2 ouabain inactive | HEK counter2 inactive
CS(=O)(=O)N(CC(=O)N/N=C/c1cc2c(cc1Br)OCO2)c1ccccc1Br	Cl transport mod 5.12 (no result: S1P3 antagonist) | KCC2 sec1 inactive | KCC2 bumet counter inactive | KCC2 sec2 inactive | HEK293 Tl flux inactive | KCC2 ouabain inactive | HEK counter2 inactive
Fc1cccc(NC(=S)NCCc2ccccc2)c1	none
CCc1nnc(NC(=O)CSc2nnc(COc3cccc(C)c3)o2)s1	none (no result: ROMK primary)
COc1cccc(-c2nc(CS(=O)(=O)CC(=O)NCc3ccccc3OC)c(C)o2)c1	none (no result: ROMK primary)
COc1ccc(CCN(C)C(=S)NC(=O)c2ccc(F)cc2Cl)cc1OC	Cl transport mod 9.8 | KCC2 sec1 0.015 | KCC2 bumet counter 0.036 | KCC2 sec2 inactive | HEK293 Tl flux 0.017 | KCC2 ouabain 0.033 | HEK counter2 0.01
CN1CCN(C(=O)c2ccc(CS(=O)(=O)c3c(Cl)cccc3Cl)o2)CC1	Cl transport mod -3.3 (no result: ROMK primary) | KCC2 sec1 inactive | KCC2 bumet counter inactive | KCC2 sec2 inactive | HEK293 Tl flux inactive | KCC2 ouabain inactive | HEK counter2 inactive
COc1ccc(Br)c(OC)c1C(=O)NC(=O)Nc1nc(C)cc(C)n1	none (no result: RAM inhibit, ROMK primary)
CCCCOC(=O)CSc1nc(N)c(C#N)c(-c2ccc(OCC)cc2)c1C#N	none (no result: ROMK primary)
COc1ccc(NC(=O)c2cccc(S(=O)(=O)Nc3ccc(Br)cc3)c2)cn1	none (no result: ROMK primary)
CCC(C(=O)Nc1nc(C)c(C(=O)OC)s1)c1ccccc1 (stereo unspecified)	none

Screening results from PubChem.
